The full list was thinned out, with hits kept by preference.
Sm TGR block – S. mansoni TGR enzyme inhibition | actives 3% (n = 360,000) | Q962Y6 | AID 485364 | purified TGR, DTNB reduction, TNB absorbance 405 nm | Potency, µM (titrated, usually from 114 µM), without a hit: at the top dose activity change, negative = inhibition, usual class: inhibitors; note: potency is the fitted concentration of half-maximal effect; % is set by controls: 0 for no effect and ±100 for the full control effect; nearly all actives have a fitted effect of over 60% in size
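Kinetic colorimetric format: TGR-catalysed, NADPH-driven DTNB reduction monitored via TNB absorbance. Enzyme dispensed at 20 nM; compound exposure 15 min at room temperature before reaction start.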
Tb PYK inh – blocks Trypanosoma brucei pyruvate kinase | TbPYK enzyme, Kinase-Glo Plus ATP luminescence, 45 min | Potency, µM (top dose mostly 76.8 µM), for inactives: at the highest dose activity, negative = inhibition, hits mostly inhibitors | actives 0.12% (n = 410,000) | AID 624173; note: potency is the fitted concentration of half-maximal effect; % is set by controls: 0 for no effect and ±100 for the full control effect; nearly all actives have a fitted effect of over 50% in size
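Glycolytic pyruvate kinase of T. brucei was incubated with substrate, test compound and 130 uM ADP for 45 minutes at room temperature. Luminescent Kinase-Glo Plus signal was measured after 10 minutes.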
Shiga toxin inh – Shiga toxin inhibition; Vero cells, Shiga toxin protein synthesis inhibition reporter; inhibition, % at 38.7 µM; actives 9.2% (n = 290,000); in the data active = inhibition mostly above about 28%, no sharp cut-off; inactive = mostly below about 43%; note: 0% is about no effect
CHX counter – affects cycloheximide protein synthesis inhibition readout, counter-screen | cell reporter, cycloheximide protein synthesis inhibition counterscreen | max response, % | actives 12% (n = 300,000) | AID 2314; in the data active = max response mostly above about 13%, no sharp cut-off; inactive = mostly below about 14%; note: read at 38.3 µM for the half of the compounds with a filed dose; 0% is about no effect
LmPK inhibitor – blocks Leishmania mexicana pyruvate kinase activity; purified LmPK, Kinase-Glo ATP luminescence, 1 h; AID 1721; Potency, µM (titrated, usually from 57.5 µM), inactives show top-dose activity change, negative = inhibition, actives largely listed as inhibitors; actives 0.37% (n = 290,000); note: potency is the fitted concentration of half-maximal effect; % is set by controls: 0 for no effect and ±100 for the full control effect
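Purified LmPK (0.1 nM) converted ADP (0.1 mM) to ATP with PEP (0.5 mM) in imidazole buffer pH 7.2 with KCl and MgCl2, 1 h at room temperature. ATP was read by Kinase-Glo luminescence; data normalized to uninhibited and no-enzyme controls.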
FBPA Giardia inh – blocks Giardia fructose-bisphosphate aldolase activity. purified Giardia FBPA. Potency, µM (highest dose often 59.6 µM), without a hit: at the highest dose activity, negative = inhibition, most hits filed as inhibitors. actives 0.71% (n = 290,000); note: potency is the fitted concentration of half-maximal effect; % is set by controls: 0 for no effect and ±100 for the full control effect; nearly all actives have a fitted effect of over 55% in size
Target sequence (A8B2U2 whole entry, looked up): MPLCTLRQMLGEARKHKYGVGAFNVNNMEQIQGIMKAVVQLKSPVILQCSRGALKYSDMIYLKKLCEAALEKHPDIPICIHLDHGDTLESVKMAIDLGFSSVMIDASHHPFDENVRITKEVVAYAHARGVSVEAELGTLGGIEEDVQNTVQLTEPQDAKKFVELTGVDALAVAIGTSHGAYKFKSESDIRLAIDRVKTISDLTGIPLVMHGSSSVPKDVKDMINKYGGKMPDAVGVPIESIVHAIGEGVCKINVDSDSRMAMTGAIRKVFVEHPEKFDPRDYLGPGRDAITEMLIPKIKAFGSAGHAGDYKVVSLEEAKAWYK
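Giardia FBPA (40 nM reagent) was preincubated 10 min at RT with compound (up to 57.5 uM final), then substrate plus GAPDH/TPI/NAD/arsenate coupling system with diaphorase/resazurin was added; resorufin fluorescence (525/598 nm) was read after 20 min.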
The depositor's hits bear a star; ? = inconclusive; . = no result given; + = active, no number; [ ] = remark or other dose. Unless noted, calls come from the whole dose curve; as a rule, active = well fitted curve in the direction sought with a large enough effect; inconclusive = small, poorly fitted or top-dose-only effect, or another doubt; inactive = no such curve, though single readings can be large; an effect the other way counts as inactive or inconclusive.

SMILES	Sm TGR block	Tb PYK inh	Shiga toxin inh	CHX counter	LmPK inhibitor	FBPA Giardia inh
O=c1c2sc3ccccc3c2n(Cc2ccccc2F)c(=O)n1Cc1ccccc1	-1%	-4%	.	.	.	.
CCc1ccc(NC(=O)CNC(=O)[C@@H]2Cc3ccccc3CN2)cc1	1%	1%	3	5	8%	.
COc1ccc(C(=S)N2CCCCCC2)cc1	-19%	-16%	14	-3	6%	0%
COc1ccc(C2=CC(c3ccc(Cl)cc3)n3cnnc3N2)cc1OC (configuration not stated)	25µM*	3%	12	9	5%	-8%
COc1ccc(-c2cc3c(=O)n(CC(=O)Nc4cc(C)ccc4C)ccn3n2)cc1	0%	-6%	.	.	.	.
Cc1cccc(-n2c(Cn3nc(C)c([N+](=O)[O-])c3C)n[nH]c2=S)c1	-24%	-29%	-8	-2	-21%	-12%
CCc1cccc(C)c1NC(=O)c1cc(S(=O)(=O)N2CCN(c3ccccc3)CC2)ccc1F	4%	5%	.	.	.	.
CC(=O)Nc1ccc(N=Nc2ccc(O)cc2)cc1	6%	2%	+	35*	-14%	-1%
O=[N+]([O-])c1ccc(-c2ccccc2)c([As](=O)(O)O)c1	2µM*	1%	1	-4	-4%	1%
CC(O)CNc1ccc(-c2n[nH]c(=O)c3ccccc23)cc1[N+](=O)[O-] (configuration not stated)	18%	4%	-17	22*	10%	12%
N#CC1=C(N)C(C#N)(C#N)C(c2cccnc2)C2CC(c3ccccc3)CC=C12 (configuration not stated)	?	-20%	-17	-2	-3%	-18%
CC(COc1ccccc1)NN (configuration not stated)	.	4%	.	.	.	.
Cc1ccccc1Nc1nc(N)nc(COC(=O)C2CCCCC2)n1	-3%	-3%	70*	71*	1%	2%
Fc1ccc(COc2cccc3cccnc23)cc1	17%	13%	91*	41*	-19%	-5%
O=C(NCc1ccccc1)c1cc(=O)c2ccccc2o1	32%	3%	-7	4	1%	3%
CCCCn1cc2c(c1-c1ccc(Cl)cc1)c(=O)n(C)c(=O)n2C	-13%	6%	.	.	.	.
Cc1ccc(SCc2nnc(N)s2)cc1	0%	2%	0	10*	-4%	-5%
CCOP(=O)(C1=C(O)C(=O)C(C(C)(C)C)=CC1=O)c1ccccc1 (configuration not stated)	1.4µM*	?	7	-3	-2%	?
COc1ccc(OC)c(-n2c(-c3cc(-c4ccco4)[nH]n3)n[nH]c2=S)c1	11%	3.2µM*	0	7	5%	0%
Cc1ccc(CNC(=O)c2ccc3c(c2)N(Cc2ccccc2F)C(=O)c2ccccc2S3(=O)=O)cc1	-1%	-1%	.	.	.	.
NC(=O)COc1cccc2cccnc12	-7%	1%	-18	1	6%	-1%
O=C(Nc1ccc(Cl)cn1)c1cccc2ccccc12	-22%	5%	.	18*	9%	-2%
COc1ccccc1N(CC(=O)NCc1ccc2c(c1)OCO2)C(=O)CCC(=O)Nc1nccs1	3%	7%	-4	-3	-1%	2%
CCc1ccc(NC(=O)c2cc(-c3ccc(OC)cc3)on2)cc1	-21%	-3%	41*	64*	0%	5%
Oc1c(Cl)cc(Cl)cc1C=Nc1cc(C(F)(F)F)ccc1N1CCc2ccccc2C1	-22%	?	81*	52*	16µM*	?
Oc1ccc(CNc2ccccc2F)c2cccnc12	0.11µM*	-12%	24	-3	21%	15%
Cc1ccc(-n2ncc(C(=O)NCc3ccccn3)c2C2CCN(C(=O)OC(C)(C)C)CC2)cc1C	-9%	-18%[15.4 µM]	.	.	.	.
CC(=O)c1c(C)[nH]c(C(=O)OCc2csc(CC(=O)Nc3ccccc3C)n2)c1C	.	-2%	.	.	.	.
Cc1cc(C)c2cc(CN(Cc3ccco3)C(=S)NCC3CCCO3)c(=O)[nH]c2c1 (configuration not stated)	25µM*	0%	-1	1	8%	-8%
